# Most compounds without a hit are left out; they make up all but 6.8% or so of the library.
# KB-V1 MDR tox: kills drug-selected multidrug resistant KB-V1 cells; KB-V1 MDR cells viability, CellTiter-Glo, 72 h; Potency, µM (titrated, usually from 46.1 µM), hits mostly cytotoxic; actives 3.4% (n = 400,000); AID 1347076; also: % is scaled to controls: 0 for no effect and ±100 for the full control effect; nearly all actives have a fitted effect of over 60% in size
#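 Cytotoxicity via CellTiter-Glo luminescence after 72 h compound exposure at 37 degrees C. Cells: drug-selected KB-V1 line, DMEM phenol-red free plus 10% FBS. Compounds tested at multiple concentrations; normalized data fitted to concentration-effect curves.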
# MCF10A rereplic: induces DNA re-replication in MCF 10a normal breast cells. MCF 10A DNA re-replication, Hoechst nuclear intensity, 48 h. Potency, µM (doses to about 46.1 µM), for inactives: at the top dose activity, positive = re-replication, actives largely listed as activators. actives 2.9% (n = 350,000). AID 624296; also: % of control where 0% means no effect; nearly all actives have a fitted effect of over 50% in size
# KB-3-1 tox: KB-3-1 parental cell cytotoxicity; KB-3-1 viability, CellTiter-Glo ATP luminescence, 72 h; Potency, µM (highest dose often 46.1 µM), usual class: cytotoxic; actives 1.4% (n = 400,000); AID 1347075; also: % is scaled to controls: 0 for no effect and ±100 for the full control effect; nearly all actives have a fitted effect of over 60% in size
#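 Screening of KB-3-1 cells (DMEM, 10% FBS, phenol-red free) ran from lowest to highest compound concentration; after 72 h at 37 °C viability was read luminescently and curves fitted.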
# SW480 rerep: induces DNA re-replication in SW480 colon adenocarcinoma cells; SW480 DNA re-replication, Hoechst DNA content imaging, 48 h; Potency, µM (doses to about 46.1 µM), for the others: at the highest dose re-replication activation, most hits filed as activators; actives 1.8% (n = 340,000); also: % of control where 0% means no effect; nearly all actives have a fitted effect of over 55% in size
#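 Cells (250 per well) received 23 nL compound or DMSO by pin tool and were kept 48 hr at 37 C, 5% CO2. Nuclei were then stained with Hoechst for 40 min and scanned for DNA content.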
# PTAP TSG101 blk: blocks PTAP/TSG101 interaction to inhibit HIV-1 budding. Q99816. Fluorescence polarization, FITC-PTAP peptide / Tsg101 binding. Potency, µM (titrated, usually from 115 µM), without a hit: at the highest dose activity change, negative = inhibition, actives largely listed as inhibitors. 340,000 tested, under 10 active. AID 493005; active = well fitted inhibition curve with a large enough effect in the main read-out, with a control signal flat, not every such curve was filed as active; inconclusive = small, poorly fitted or top-dose-only effect, or effect the other way, or a change in a side signal; inactive = no such curve, though single readings can be large or run the other way; also: % of control where 0% means no effect
# Target sequence (Q99816 whole entry, looked up): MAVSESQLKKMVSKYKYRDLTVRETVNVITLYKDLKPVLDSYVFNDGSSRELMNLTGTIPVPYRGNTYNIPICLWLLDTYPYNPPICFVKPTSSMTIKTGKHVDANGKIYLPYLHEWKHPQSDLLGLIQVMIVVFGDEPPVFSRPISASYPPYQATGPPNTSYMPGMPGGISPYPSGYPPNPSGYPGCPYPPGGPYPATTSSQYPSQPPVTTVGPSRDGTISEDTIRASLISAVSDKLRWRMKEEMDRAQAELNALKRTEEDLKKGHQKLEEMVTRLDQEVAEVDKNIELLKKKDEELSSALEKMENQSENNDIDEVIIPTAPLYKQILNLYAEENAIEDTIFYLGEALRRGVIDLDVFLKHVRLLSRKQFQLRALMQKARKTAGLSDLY
#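 Fluorescence anisotropy tracks displacement of a FITC-tagged PTAP peptide (50 nM) from the Tsg101 binding domain (10 uM), following a 20 min room-temperature incubation at pH 7.5.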
# PINK1 modulator: changes PINK1 expression; PINK1 immunofluorescence, high-content cytometry, 24 h; Potency, µM (series often up to 76.6 µM), for inactives: at the top dose activation (PINK1 increase), actives largely listed as activators; actives 0.2% (n = 410,000); AID 624263; active = well fitted activation curve with a large enough effect; inconclusive = small, poorly fitted or top-dose-only effect; cell line not stated here; also: % of control where 0% means no effect; nearly all actives have a fitted effect of over 65% in size
#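 Decision-based qHTS: stable cells, 24 h exposure to five compound concentrations, CCCP as control. Fixed cells stained for PINK1 plus nuclear, mitochondrial and cell markers, cytometer read.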
# * hit, by the source's call; i = inactive; ? = inconclusive; . = no result given; [ ] = dose if it differs, or a comment. Unless noted, calls follow the shape of the dose curve; as a rule, active = well fitted curve in the direction sought with a large enough effect; inconclusive = small, poorly fitted or top-dose-only effect, or another doubt; inactive = no such curve, though single readings can be large; an effect the other way counts as inactive or inconclusive. Potency is read from the fitted curve at half-maximal effect.
SMILES,KB-V1 MDR tox,MCF10A rereplic,KB-3-1 tox,SW480 rerep,PTAP TSG101 blk,PINK1 modulator
Cc1onc(-c2c(F)cccc2Cl)c1C(=O)Nc1ccc(S(=O)(=O)N2CCOCC2)cc1,i,2%,i,1%,-6%,0%
CCOc1ccc(Nc2c3ccccc3nc3ccccc23)cc1,?,3.3µM*,5.2µM*,4.6µM*,-5%,-1%
Cn1cc(C(=O)NCCc2ccccc2)c(=O)c2cc(S(=O)(=O)N3CCCCC3)ccc21,i,.,?,.,.,2%
O=C(N/N=C/c1cc(O)ccc1Br)c1cccnc1,i,5%,21µM*,12%,-1%,-2%
CC(C)Cn1c(O)c(/C=C2\C=NN=C2c2ccccc2)sc1=S,?,23µM*,i,?,0%,-2%
FC(F)(F)Oc1ccc2c(c1)NC(c1ccncc1)=NC(c1cccs1)=N2,i,.,i,.,.,1%
CCCCCCOC(=O)c1cccnc1,.,-7%,.,-11%,.,.
CNCCNC[C@H](Cc1cccc2ccccc12)NCCc1ccccc1,i,-4%,i,-9%,.,0%
O=C(c1ccc(Br)cc1)c1cc([N+](=O)[O-])ccc1N1CCCCC1,?,?,1µM*,?,-1%,3%
CCc1ccc(-c2cc(C(F)(F)F)n3nc(C(=O)Nc4c(C)nn(Cc5ccccc5C)c4C)cc3n2)s1,i,?,i,2.6µM*,0%,?
CCOc1ccc2c(c1)-c1c(ssc1=S)C(C)(C)N2,?,13%,i,-5%,-4%,-8%[38.3 µM]
CCCCNC(=O)c1nn(-c2ccc(C)cc2)c(=O)n(C)c1=O,i,.,i,.,.,-1%
CNC(=O)c1ccc(NC(=O)CCc2c(C)noc2C)cc1,i,13%,i,-13%,-4%,0%
O=CN(Cc1ccccc1)c1cc([N+](=O)[O-])ccc1OCc1ccccc1,5.8µM*,26%,i,-3%,-1%,-5%
Cc1ccc2c(=O)cc(C(=O)Nc3ccc(S(=O)(=O)Nc4ncccn4)cc3)oc2c1C,i,.,i,.,.,0%
COc1cc(OC)c(OC)cc1CN1CCc2nc(Nc3ccc4c(c3)OCCO4)ncc2C1,i,.,i,.,.,1%
COc1ccc(Cn2c(=O)c3oc4ccccc4c3n(CC(=O)Nc3c(C)cccc3C)c2=O)cc1,.,.,.,.,.,0%
O=C(CN1CCC(NC(=O)c2cccc(F)c2)CC1)NCc1ccccc1F,18µM*,5%,i,3%,-2%,2%
COc1ccc(OC)c(COC(=O)c2cc([N+](=O)[O-])ccc2N2CCOCC2)c1,?,?,5.2µM*,?,-4%,8%
O=C(Nc1ccc(F)cc1)C(Sc1nnc2ccccn12)c1ccccc1 (stereo not given),5.8µM*,-68%,i,7%,2%,4%
CC1Cc2ccccc2N1C(=O)c1ccc(N2CCCC2)c([N+](=O)[O-])c1 (stereo not given),i,?,i,?,-3%,0%
COc1ccc2[nH]cc(CCCN3C(=O)c4ccccc4C3=O)c2c1,23µM*,?,i,?,-4%,2%
O=C(O)c1ccccc1NS(=O)(=O)c1cccc(C(F)(F)F)c1,i,-3%,i,-13%,-1%,4%[38.3 µM]
O=C(Nc1cccc(Cl)c1)Nc1nnc(-c2ccncc2)s1,?,5.8µM*,13µM*,12µM*,-1%,7.1µM*
O=C(NCCc1nnc2n1CCN(Cc1ccc3c(c1)CCO3)CC2)c1ccco1,.,.,.,.,.,1%
SMILES,KB-V1 MDR tox,MCF10A rereplic,KB-3-1 tox,SW480 rerep,PTAP TSG101 blk,PINK1 modulator
COc1ccc(CNCC(=O)Nc2ccccc2-n2cccc2)cc1,?,?,?,21µM*,0%,7%
Cc1c(Cl)cccc1NC(=O)c1ccc2nc(C(C)C)oc2c1,.,.,.,.,.,0%
Cc1ccccc1/C=C/c1cc[n+](C)cc1,i,-29%[9.22 µM],?,-61%,2%,2%
COc1cccc2c1Oc1ncccc1N(C(=O)Nc1cccc(Cl)c1)C2,i,.,i,.,.,1%
CC(=O)c1ccc(NC(=O)c2cc(CC(C)C)nc3ccccc23)cc1,i,0.82µM*,i,-2%,-7%,6%
CC(=O)c1ccc(/C=C/c2nc3ccccc3n2C)o1,i,18µM*,i,?,-5%,1%
Cc1ccc(-c2nnc(SCC(=O)Nc3ccccc3F)o2)cc1,8.2µM*,-3%,5.2µM*,-6%,0%,9%
CC1=CN2C(=N)/C(=C\c3cn(CCCOc4ccccc4)c4ccccc34)C(=O)N=C2S1,?,3.7µM*,i,.,-4%,5%
O=[N+]([O-])c1ccc(-c2ccc(/C=N/Nc3nc(N4CCCC4)nc(N4CCCC4)n3)o2)cc1,i,?,i,?,?,?
COC(=O)N/N=C/c1ccc(OS(=O)(=O)c2ccc(C)cc2)c(OC)c1,i,-3%,i,-10%,0%,2%
CC1Cc2ccccc2N1C(=O)CO/N=C/c1ccccc1OC(F)F (stereo not given),?,3%,i,16µM*,1%,5%
O=C(CSc1cccc2cccnc12)N/N=C/c1ccncc1,i,-5%,i,1.8µM*,-2%,-2%
O=C(Nc1ccc(F)cc1)c1ccc(S(=O)(=O)NCC2CCCO2)cc1 (stereo not given),13µM*,-2%,?,-10%,-1%,4%[38.3 µM]
S=C(Nc1ccc(Cl)cc1)NC1CC2CCCC(C1)N2C1CCCC1 (stereo not given),i,?,i,23µM*,-4%,-1%[38.3 µM]
COc1ccc(-c2ccc(SCC(=O)c3cccs3)nn2)cc1,16µM*,-1%,?,-8%,-1%,-3%
O=C(C[n+]1ccncc1)c1ccc2ccccc2c1,i,.,?,.,.,1%
COc1ccc(-c2nc3ccccc3c(C(=O)Nc3ccc(S(=O)(=O)Nc4cc(C)on4)cc3)c2C)cc1,i,18µM*,?,?,-4%,0%
O=C(COC(=O)c1ccccc1)Nc1cccc(S(=O)(=O)NC2=NCCCCC2)c1,i,4%,i,-1%,1%,0%
CCOc1ccc(C(=S)N2CCOCC2)cc1OC,i,-5%,i,-7%,-11%,-2%
NC(=O)N/N=C/c1cn(-c2ccccc2)nc1-c1cccnc1,i,0%,i,-11%,-5%,4%

# Bioassay records: PubChem, National Center for Advancing Translational Sciences (NCATS)
